TLR4-MyD88 BLA: inhibitors of TLR4-MyD88 association in cells, primary screen, cell-based, HeLa CL3-4, BLA complementation, FRET ratio; 200,000 tested, 0.18% active; HeLa CL3-4 TLR4/MyD88 BLA complementation; AID 861, 2007; inhibition, % at 8.4 µM; Toll-like receptor 4 (Homo sapiens) + Myeloid differentiation primary response protein …; in the data active = inhibition above about 25%
ABHD5-PLIN5 inh: ABHD5-PLIN5 interaction inhibitors, primary screen, cell lysate, split luciferase complementation, luminescence | Perilipin-5 (Homo sapiens) + 1-acylglycerol-3-phosphate O-acyltransferase ABHD5 (Homo … | Split G. princeps luciferase complementation, 4 h | AID 602281, 2012 | inhibition, % at 4 µM | 360,000 tested, 0.78% active;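 active = inhibition above the mean inhibition across every tested compound plus 3 SD, cut at about 22% in these data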
Granule exo inh: LAMP-1 surface exposure blockers, TALL-104 cells – cell-based, flow cytometry, MLPCN library, primary screen | TALL-104 LAMP-1 surface exposure; cells stimulated with thapsigargin and PMA | inhibition, % at 10 µM | 360,000 tested, 0.66% active | AID 651702, 2012;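 active = inhibition above about 55%, limit read from the data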
Beta2AR agonist: beta2AR agonists driving receptor internalization, primary screen, cell-based, FAP fluorogen, flow cytometry; Beta-2 adrenergic receptor (Homo sapiens), P07550; Am2.2-beta2AR cells; response, % (no concentration beside the values); 340,000 tested, 0.43% active; AID 504454, 2011;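 active = response above a set limit, near 3 SD of response in nonfluorescent compounds, cut at about 42% in these data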
NOD2 RIPK2 PPI: NOD2-RIPK2 binding disruptors in cells, primary screen, fluorescence, CHO cells, BLA complementation; inhibition, % at 4.98 µM; CCF4 ratio; 360,000 tested, 0.38% active; in the data active = inhibition above about 21%
TLR9-MyD88 block: inhibitors of TLR9-MyD88 association in cells, primary screen, cell-based, CHO, BLA complementation, fluorescence. Toll-like receptor 9 (Homo sapiens) + Myeloid differentiation primary response protein …. CCF4 FRET ratio. inhibition, % at 4.98 µM. AID 504734, 2011. 340,000 tested, 0.21% active;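 active = inhibition above the mean over all tested compounds plus 3 SD, cut at about 21% in these data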
TLR9-MyD88 cf: TLR9-MyD88 association inhibitors, retest, confirmation, cell-based, CHO, BLA complementation, fluorescence, triplicate; shares compounds with TLR9-MyD88 block; inhibition, % at 4.98 µM; 680 tested, 51% active; CCF4 FRET ratio;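 active = mean inhibition across three repeats above about 21% taken from the earlier screen, limit read from the data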;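 also: blue over green emission ratio reports constitutive TLR9 MyD88 association via BLA complementation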
BLA counter-1: beta-lactamase reporter inhibitors in CHO cells, artefact control for TLR9-MyD88 binding inhibitor project, cell-based, fluorescence; inhibition, % at 4.98 µM; 680 tested, 7% active; shares compounds with TLR9-MyD88 block; CHO-BLA cells, CCF4 FRET ratio, BLA reporter;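 active = mean inhibition above a 50% cutoff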;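 also: counterscreen of TLR9-MyD88 hits on CMV-driven BLA in CHO-K1 cells; higher means less blue over green ratio so more BLA blockade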
TLR9 CHO cytotox: CHO cell viability loss – luminescence, single concentration, cytotoxicity control for TLR9-MyD88 binding inhibitor project | shares compounds with TLR9-MyD88 block | TLR9-MyD88 CHO cells cytotoxicity | inhibition, % at 4.98 µM | 680 tested, 39% active; in the data active = inhibition above about 11%
ABHD5 PLIN5 conf: ABHD5-PLIN5 interaction inhibitors, confirmation, biochemical, luminescence. inhibition, % at 4 µM. AID 651612, 2012. shares compounds with ABHD5-PLIN5 inh. 2,200 tested, 67% active; in the data active = inhibition above about 23%
HNF4 split-luc: HNF4 dimerization inhibitors, counter-screen for ABHD5-PLIN5 interaction inhibitor project, biochemical, split-luciferase complementation, luminescence | AID 651674, 2012 | shares compounds with ABHD5-PLIN5 inh | 2,200 tested, 77% active | inhibition, % at 4 µM;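 active = mean inhibition across replicate wells exceeding the computed hit threshold, cut at about 13% in these data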;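 also: light from luciferase halves that rejoin when HNF4 fusion proteins dimerize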
NOD2-RIPK2 conf: NOD2-RIPK2 binding disruptors, retest, confirmation, fluorescence, CHO cells, BLA complementation, triplicate | shares compounds with NOD2 RIPK2 PPI | CCF4 FRET | inhibition, % at 4.98 µM | 1,200 tested, 70% active;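 active = mean inhibition across replicates above a set limit taken from the earlier primary screen, cut at about 21% in these data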
BLA counter-2: hits BLA reporter in NOD2-RIPK2 inhibitor counterscreen. inhibition, % at 4.98 µM. shares compounds with NOD2 RIPK2 PPI. 1,200 tested, 57% active. CHO BLA reporter, CCF4 FRET ratio;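 active = mean inhibition above the low-control mean inhibition plus three low-control SD, cut at about 11% in these data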
Hits are given with their value; – = inactive; · = no result shown; + = active, no number. This is a sample that favours compounds with a hit; in the whole collection about 2% have one here.

SMILES | TLR4-MyD88 BLA | ABHD5-PLIN5 inh | Granule exo inh | Beta2AR agonist | NOD2 RIPK2 PPI | TLR9-MyD88 block | TLR9-MyD88 cf | BLA counter-1 | TLR9 CHO cytotox | NOD2-RIPK2 conf | BLA counter-2 | others
O=c1c(Cl)c(Cl)cnn1-c1ccccc1 | – | – | – | – | 23.3 | 24.4 | 21.3 | – | 98.0 | 34.8 | –
COCCN1C(=O)CN(S(C)(=O)=O)CC1(C)C(=O)Nc1ccc2c(c1)OCCO2 (configuration not stated) | · | – | – | · | – | · | · | · | · | · | ·
CN(C)CCCN(C(=O)CCOc1ccccc1)c1nc2c(F)cccc2s1 | – | 28.5 | – | – | 48.2 | 21.8 | – | – | 67.5 | 27.3 | – | ABHD5 PLIN5 conf=–;HNF4 split-luc=92.0
CN(CCO)c1cc(Sc2nc3ccccc3s2)c2nonc2c1[N+](=O)[O-] | – | 48.8 | 55.9 | 99.2 | 90.9 | 47.4 | 66.7 | – | 98.7 | 97.8 | 33.0 | ABHD5 PLIN5 conf=80.3;HNF4 split-luc=114.2
Cn1c2ccccc2c(=O)c2ccc(C#Cc3ccc(N)cc3)cc21 | · | – | – | – | 54.7 | 40.7 | 32.0 | – | – | 51.1 | 59.8
O=C(Nc1ccc(Cl)cc1)Nc1cccc2nsnc12 | · | – | – | – | 21.4 | 21.4 | – | – | – | 34.7 | 36.2
Cc1cc(OCCCN2CCC(C(O)(c3ccccc3)c3ccccc3)CC2)ccc1Br | · | – | – | · | – | · | · | · | · | · | ·
Cc1onc(-c2ccccc2)c1C(=O)OCC(=O)c1ccc(F)cc1 | · | – | – | · | – | – | · | · | · | · | ·
O=S(=O)(Nc1c(O)ccc2ccccc12)c1cccc2ccccc12 | · | – | – | – | – | – | · | · | · | · | ·
C=Cn1cc(CNC[C@H]2O[C@@H](n3ccc(N)nc3=O)[C@H](O)[C@@H]2O)c(C)n1 | · | – | – | · | – | – | · | · | · | · | ·
COc1ccc2nc(C)cc(N/N=C/c3ccc(F)cc3)c2c1 | · | – | – | – | 49.4 | 23.1 | 26.3 | – | 18.6 | 67.4 | 68.5
COC(=O)c1cn[nH]c1NC(=S)Nc1ccc(C)cc1Cl | – | – | – | – | 49.6 | 22.7 | – | – | – | 26.8 | 11.9
Cc1cccn2c(=O)c3cc(C(=O)NC(C)C)c(=N)n(Cc4ccncc4)c3nc12 | – | – | – | – | – | – | · | · | · | · | ·
COc1cccc(CN2C(=O)c3cccc(N)c3C2=O)c1 | – | – | – | – | 35.9 | 28.4 | – | – | – | 37.6 | 46.6
COCCn1c2nc(=O)n(-c3ccccc3)c(=O)c-2nc2ccccc21 | · | – | – | · | 35.9 | 23.0 | – | – | – | 32.0 | 31.6
CCOC(=O)[C@]12CCCC=C1N(Cc1ccco1)C(=O)[C@H](CC(=O)N1CCSCC1)C2 | · | – | – | · | – | · | · | · | · | · | ·
O=c1[nH]c2cnn(-c3ccccc3)c2c(=O)n1O | · | – | – | – | – | – | · | · | · | · | ·
CCc1cc2c(=O)nc3n(c2s1)Cc1ccccc1/C3=C(/O)c1ccc(F)cc1 | – | – | – | – | 23.5 | 23.2 | – | – | – | – | –
CCOC(=O)c1c(NC(C)=O)sc2c1CCC(C=O)=C2Sc1ccccc1 | – | 65.0 | 94.7 | – | 35.5 | 22.2 | – | – | 37.5 | 67.0 | 19.9 | ABHD5 PLIN5 conf=76.1;HNF4 split-luc=17.0
Nc1cccc2c1C(=O)N(C(=O)c1cccc(S(=O)(=O)N3CCCC3)c1)C2=O | – | – | – | – | 22.0 | 22.6 | – | – | – | 28.0 | 34.8
Cc1noc2ncnc(Sc3c(Cl)cccc3Cl)c12 | – | – | – | – | 36.6 | 22.7 | 21.7 | – | – | 33.8 | –
CN(C)c1ccc(CNC(=O)C2(C)Cc3c(-c4cccc(C(F)(F)F)c4)ccnc3O2)cc1 (configuration not stated) | · | – | – | · | – | · | · | · | · | · | ·
O=[N+]([O-])c1ccc(N(c2ccccc2)c2ccccc2)cc1 | – | – | – | – | 58.2 | 38.7 | 32.5 | – | – | 61.5 | 61.3
CCCS(=O)(=O)NC(=O)C1(C)CCN(C(=O)c2oc3ccccc3c2C)C1 (configuration not stated) | · | – | – | · | – | · | · | · | · | · | ·
CC(C)CN1C(=O)CN(S(C)(=O)=O)CC1(C)C(=O)NC(C)C (configuration not stated) | · | – | – | · | – | · | · | · | · | · | ·
SMILES | TLR4-MyD88 BLA | ABHD5-PLIN5 inh | Granule exo inh | Beta2AR agonist | NOD2 RIPK2 PPI | TLR9-MyD88 block | TLR9-MyD88 cf | BLA counter-1 | TLR9 CHO cytotox | NOD2-RIPK2 conf | BLA counter-2 | others
CCCCCC(=O)N=Nc1c(O)[nH]c2ccc([N+](=O)[O-])cc12 | – | – | – | – | + | 22.7 | – | – | – | – | –
Cc1ccnc(Nc2nc(-c3ccc(O)cc3)cs2)c1 | · | – | – | – | – | – | · | · | · | · | ·
CCOC(=O)CSc1[nH]c2cc(OC)ccc2c1[N+](=O)[O-] | – | – | – | – | – | – | · | · | · | · | ·
CCCCCCCC(=O)Nc1ccc(C(=O)N/N=C/c2cccc([N+](=O)[O-])c2)cc1 | – | – | – | – | – | – | · | · | · | · | ·
CC(=O)Nc1ccc(NC(=O)CS(=O)(=O)c2cn(CC(=O)N3CCCC3)c3ccccc23)cc1 | · | – | – | – | – | – | · | · | · | · | ·
CN(C)CCCN(C(=O)c1nc2ccccc2s1)c1nc2ccc(F)cc2s1 | · | – | – | – | – | – | · | · | · | · | ·
COC(=O)c1scc2c(=O)cc(C(F)(F)F)[nH]c12 | · | – | – | – | 71.6 | 62.6 | 50.0 | 55.2 | – | 73.6 | 78.0

Assay outcomes (PubChem BioAssay)
